Source: PubChem BioAssay (National Center for Advancing Translational Sciences (NCATS))
Most compounds without a hit are left out; they make up all but 10% or so of the library.
BAZ2B inh – qHTS Assay for Inhibitors of BAZ2B | Bromodomain adjacent to zinc finger domain protein 2B (Homo sapiens), Q9UIF8 | AlphaScreen BAZ2B-H3K14Ac peptide displacement | Potency, µM (top dose mostly 114 µM), inactives show at the top dose activity change, negative = inhibition, actives largely listed as inhibitors | 360,000 compounds, 4.4% hits | AID 504333, 2011; also: % is scaled to controls: 0 for no effect and ±100 for the full control effect; nearly all actives have a fitted effect of over 60% in size
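Protein-peptide AlphaScreen: BAZ2B 50 nM, b-H3K14Ac 50 nM, 1x PBS pH 7.4 + 0.01% Tween-20. Preincubation 30 min RT; cpd 30 min RT (top 110 uM); beads 20 min RT, light-protected.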
GLS inhibitor – qHTS for Inhibitors of Glutaminase (GLS). 410,000 compounds, 0.21% hits. GLS enzymatic activity, qHTS titration. AID 624170, 2012. Potency, µM (top dose mostly 45.5 µM), inactives show at the highest dose activity change, negative = inhibition, hits mostly inhibitors. Glutaminase kidney isoform, mitochondrial (Homo sapiens), O94925; also: % is scaled to controls: 0 for no effect and ±100 for the full control effect
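Enzyme dispensed in phosphate buffer (45 mM, pH 8.2, 0.02% Tween-20), compounds pinned in, then 1 mM L-glutamine solution and the glutamate oxidase–HRP–Amplex Red mix added; fluorescence read immediately and again after 30 min at room temperature.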
L3MBTL1 inh – qHTS Assay for the Inhibitors of L3MBTL1. Lethal(3)malignant brain tumor-like protein 1 (Homo sapiens), Q9Y468. AlphaScreen L3MBTL1–H3K9me1 peptide binding. Potency, µM (highest dose often 57.1 µM), without a hit: at the highest dose activity, negative = inhibition, hits mostly inhibitors. 230,000 compounds, 0.66% hits; also: % is scaled to controls: 0 for no effect and ±100 for the full control effect; nearly all actives have a fitted effect of over 60% in size
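First, the protein-peptide complex forms for 30 min at room temperature (L3MBTL1 50 nM, biotinylated H3K9me1 peptide 75 nM). Next, compounds are pin-transferred and incubated 30 min. Finally, AlphaScreen beads are added and read after 30 min.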
G9a block – qHTS Assay for Inhibitors of Histone Lysine Methyltransferase G9a; AID 504332, 2011; 350,000 compounds, 8.8% hits; Potency, µM (titrated, usually from 102 µM), inactives show at the top dose activity, negative = inhibition, usual class: inhibitors; G9a H3K9 monomethylation, AlphaScreen, 2 h; also: % is scaled to controls: 0 for no effect and ±100 for the full control effect; nearly all actives have a fitted effect of over 75% in size
Target sequence (Q96KQ7 913-1193 limits assumed): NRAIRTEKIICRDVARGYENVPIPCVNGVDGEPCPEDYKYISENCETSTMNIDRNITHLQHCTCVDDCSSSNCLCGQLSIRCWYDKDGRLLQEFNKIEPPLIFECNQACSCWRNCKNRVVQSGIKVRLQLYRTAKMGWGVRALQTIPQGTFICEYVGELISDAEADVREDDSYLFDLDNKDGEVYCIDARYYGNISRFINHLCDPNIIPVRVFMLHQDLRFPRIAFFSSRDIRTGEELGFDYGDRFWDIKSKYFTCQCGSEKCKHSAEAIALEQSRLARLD
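AlphaScreen detection with an anti-monomethyl H3K9 antibody quantified product after a 2 h room-temperature reaction containing 500 nM biotinylated H3K9 peptide, 20 µM SAM and 20 nM enzyme, which had been preincubated 15 min with compound.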
JMJD2A Tudor inh – qHTS Assay for Inhibitors of JMJD2A-Tudor Domain; AID 504339, 2011; Lysine-specific demethylase 4A (Homo sapiens), O75164; Potency, µM (highest dose often 114 µM), inactives show at the highest dose activity change, negative = inhibition, actives largely listed as inhibitors; AlphaScreen JMJD2A-Tudor / H3K4me3 peptide binding; 390,000 compounds, 4.4% hits; also: % is scaled to controls: 0 for no effect and ±100 for the full control effect; nearly all actives have a fitted effect of over 50% in size
HP1b chromo inh – HTS for Inhibitors of HP1-beta Chromodomain Interactions with Methylated Histone Tails; Chromobox protein homolog 1 (Homo sapiens), P83916; Potency, µM (series often up to 114 µM), without a hit: top-dose activity change, negative = inhibition, usual class: inhibitors; AlphaScreen HP1-beta / biotin-H3K9me3 peptide binding; 390,000 compounds, 0.56% hits; also: nearly all actives have a fitted effect of over 70% in size
Target sequence (P83916 whole entry, looked up): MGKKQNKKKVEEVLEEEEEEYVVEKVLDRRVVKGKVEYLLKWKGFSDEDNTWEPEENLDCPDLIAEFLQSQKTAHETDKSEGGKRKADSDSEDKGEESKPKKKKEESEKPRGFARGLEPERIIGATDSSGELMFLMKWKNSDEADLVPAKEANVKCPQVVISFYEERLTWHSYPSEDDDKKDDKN
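HP1-beta protein (50 nM final) preincubated 30 min at room temperature with biotinylated H3(1-18)K9me3 peptide (50 nM) in PBS pH 7.4, 0.01% Tween-20, then compound added for 30 min. AlphaScreen streptavidin donor/nickel chelate acceptor beads (10 ug/mL final), 30 min dark, luminescence read.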
Starred values were filed as active, the others as inactive; [ ] = another dose, or the depositor's remark. Calls follow the shape of the dose curve; as a rule, active = well fitted curve in the direction sought with a large enough effect; inconclusive = small, poorly fitted or top-dose-only effect, or another doubt; inactive = no such curve, though single readings can be large; an effect the other way counts as inactive or inconclusive. Potency is read from the fitted curve at half-maximal effect.

Screening Cc1ccc(C)c(NC(=O)Cn2cc(S(=O)(=O)c3ccc(F)cc3)c(=O)c3cc(F)ccc32)c1 returned BAZ2B inh 1.0%, GLS inhibitor -3.3%, G9a block 5.8%[59 µM], JMJD2A Tudor inh -5.3% and HP1b chromo inh 39.2%.
For COc1ccc(Cn2nnnc2C(c2ccccc2OC)N2CCC(C(N)=O)CC2)cc1 (stereo not given) the results were BAZ2B inh 11.0%, GLS inhibitor 19.0%, G9a block -11.4%[12.7 µM], JMJD2A Tudor inh -4.5% and HP1b chromo inh 15.2%.
For Cc1cccc(N2C(=O)C(O)=C(C(=O)c3cccs3)C2c2cccc(Oc3ccccc3)c2)n1 (stereo not given) the results were BAZ2B inh inconclusive, GLS inhibitor 7.3%, L3MBTL1 inh inconclusive, G9a block 50.1µM*, JMJD2A Tudor inh -33.1% and HP1b chromo inh 18.7%.
`O=C(O)c1ccccc1-c1nc2ccccc2[nH]1` gave BAZ2B inh -27.9%, GLS inhibitor 0.0%, L3MBTL1 inh -0.2%, G9a block 44.7µM*, JMJD2A Tudor inh inconclusive and HP1b chromo inh 13.5%.
For O=C(Nc1nnc(N2CCCC2)s1)Nc1cc(F)ccc1F the results were BAZ2B inh -9.5%, GLS inhibitor -15.5%, G9a block -31.9%[59 µM], JMJD2A Tudor inh -18.5% and HP1b chromo inh 2.2%.
`COCc1nnc(NC(=O)c2ccc(S(=O)(=O)N3CCOCC3)cc2)o1` gave BAZ2B inh 17.8µM*, GLS inhibitor 2.2%, JMJD2A Tudor inh 31.6µM* and HP1b chromo inh 43.7%.
Screening Oc1ccccc1C(=S)N1CCCCCC1 returned BAZ2B inh -7.7%, GLS inhibitor 24.5%, G9a block inconclusive, JMJD2A Tudor inh -14.4% and HP1b chromo inh 33.5%.
`COc1ccccc1Nc1nc(N)nc(CN2CCOCC2)n1` gave BAZ2B inh 56.2µM*, GLS inhibitor -1.4%, L3MBTL1 inh 2.2%, G9a block inconclusive, JMJD2A Tudor inh -34.8% and HP1b chromo inh 52.4%.
COc1ccc(NC(=O)N(Cc2ccco2)C2CCN(C(C)=O)CC2)c(OC)c1 was read as BAZ2B inh 3.4%, GLS inhibitor -9.0%, G9a block -6.5%[59 µM], JMJD2A Tudor inh -20.5% and HP1b chromo inh 30.3%.
For c1ccc(OCCOCCOc2ccccc2)cc1 the results were GLS inhibitor -1.7%, JMJD2A Tudor inh 115.2% and HP1b chromo inh 33.7%[57 µM].
For O=C(NCCc1ccccc1)c1cc2ncc(Br)cn2n1 the results were BAZ2B inh 50.1µM*, GLS inhibitor -28.8%, G9a block -6.8%[12.7 µM], JMJD2A Tudor inh -25.1% and HP1b chromo inh 30.6%.
Screening Cc1cc(C)cc(NC(=O)C(Cc2ccccc2)NS(=O)(=O)c2ccc3c(c2)CCC(=O)N3)c1 (stereo not given) returned BAZ2B inh -17.2%, GLS inhibitor 0.3%, G9a block 3.1%[59 µM], JMJD2A Tudor inh -6.7% and HP1b chromo inh 36.2%.
For Cc1nc2ccn(Cc3cccs3)c(=O)c2cc1C(=O)N1CCN(c2ccccc2)CC1 the results were BAZ2B inh -26.2%, GLS inhibitor 15.0%, G9a block -8.2%[59 µM], JMJD2A Tudor inh -23.7% and HP1b chromo inh 18.3%.
C(=N\Nc1ccccn1)/c1c[nH]c2ccccc12 was read as BAZ2B inh 31.6µM*, GLS inhibitor 8.7%, L3MBTL1 inh -22.6%, G9a block -46.0%, JMJD2A Tudor inh inconclusive and HP1b chromo inh -4.2%.
Screening CCOc1ccc(C2C(C(=O)Nc3ccccc3)=C(C)N=c3s/c(=C/c4cccc(OCC(=O)O)c4)c(=O)n32)cc1 (stereo not given) returned BAZ2B inh inconclusive, GLS inhibitor -3.2%, L3MBTL1 inh 35.5µM*, G9a block 50.1µM*, JMJD2A Tudor inh inconclusive and HP1b chromo inh 8.5%.
For O=C(CSc1nnnn1-c1ccccc1)N1CCc2ccccc21 the results were BAZ2B inh 10.8%, GLS inhibitor 2.0%, G9a block 12.6µM*, JMJD2A Tudor inh -22.1% and HP1b chromo inh 17.2%.
Screening O=C(Nc1ccc(S(=O)(=O)Nc2nccs2)cc1)c1nn(-c2ccccc2)ccc1=O returned BAZ2B inh inconclusive, GLS inhibitor -1.6%, G9a block 22.4µM*, JMJD2A Tudor inh 10.9% and HP1b chromo inh 50.6%.
For CCOc1ccc(CNC(=O)CCc2c(C)nn(-c3ccc(N4CCOCC4)nn3)c2C)cc1 the results were BAZ2B inh -35.7%, GLS inhibitor 0.2%, G9a block -6.2%[59 µM], JMJD2A Tudor inh -4.7% and HP1b chromo inh 33.9%.
`CCn1c(=O)c2sccc2n2c(CCCC(=O)N3CCN(c4ccc(F)cc4)CC3)nnc12` gave BAZ2B inh -15.4%, GLS inhibitor 3.2%, G9a block -4.9%[59 µM], JMJD2A Tudor inh -11.0% and HP1b chromo inh 23.9%.
`CCOc1ccccc1N(C)C(=O)c1c2c(nc3ccccc13)C(=O)N(C1CCCCC1)C2` gave BAZ2B inh -12.3%, GLS inhibitor 7.5%, G9a block 5.3%[59 µM], JMJD2A Tudor inh -21.7% and HP1b chromo inh 15.3%.
`CCc1ccc(NC(=O)c2cc3nc(-c4ccc(C)cc4)cc(C(F)(F)F)n3n2)cc1` gave BAZ2B inh -10.7%, GLS inhibitor 0.9%, G9a block 1.0%[59 µM], JMJD2A Tudor inh -12.3% and HP1b chromo inh 0.5%.
For CCCCN(CCCC)C(=S)N/N=C/c1c(C)[nH]n(-c2ccccc2)c1=O the results were BAZ2B inh 10µM*, GLS inhibitor 3.2%, L3MBTL1 inh -7.8%, G9a block inconclusive, JMJD2A Tudor inh 79.4µM* and HP1b chromo inh 3.4%.
For O=c1c(NCc2ccccc2Cl)nccn1-c1ccccc1 the results were BAZ2B inh -6.1%, GLS inhibitor -3.2%, G9a block -9.8%[59 µM], JMJD2A Tudor inh -11.0% and HP1b chromo inh 31.2%.
